Results on 11 compounds are retold here after PubChem BioAssay (EPA / NIEHS).

SMILES strings stand for the structures. Inconclusive results are not listed. Active and inactive are the calls of the source. How the source made its calls: active means hit-call score of the fitted dose curve at least 0.9, where 1 is the maximum; inconclusive means response in the unintended direction; inactive means score below 0.9.

human Ephrin type-B Receptor 2 (EphB2), EPHB2 (gene 2048), sequence (P29323 whole entry, looked up): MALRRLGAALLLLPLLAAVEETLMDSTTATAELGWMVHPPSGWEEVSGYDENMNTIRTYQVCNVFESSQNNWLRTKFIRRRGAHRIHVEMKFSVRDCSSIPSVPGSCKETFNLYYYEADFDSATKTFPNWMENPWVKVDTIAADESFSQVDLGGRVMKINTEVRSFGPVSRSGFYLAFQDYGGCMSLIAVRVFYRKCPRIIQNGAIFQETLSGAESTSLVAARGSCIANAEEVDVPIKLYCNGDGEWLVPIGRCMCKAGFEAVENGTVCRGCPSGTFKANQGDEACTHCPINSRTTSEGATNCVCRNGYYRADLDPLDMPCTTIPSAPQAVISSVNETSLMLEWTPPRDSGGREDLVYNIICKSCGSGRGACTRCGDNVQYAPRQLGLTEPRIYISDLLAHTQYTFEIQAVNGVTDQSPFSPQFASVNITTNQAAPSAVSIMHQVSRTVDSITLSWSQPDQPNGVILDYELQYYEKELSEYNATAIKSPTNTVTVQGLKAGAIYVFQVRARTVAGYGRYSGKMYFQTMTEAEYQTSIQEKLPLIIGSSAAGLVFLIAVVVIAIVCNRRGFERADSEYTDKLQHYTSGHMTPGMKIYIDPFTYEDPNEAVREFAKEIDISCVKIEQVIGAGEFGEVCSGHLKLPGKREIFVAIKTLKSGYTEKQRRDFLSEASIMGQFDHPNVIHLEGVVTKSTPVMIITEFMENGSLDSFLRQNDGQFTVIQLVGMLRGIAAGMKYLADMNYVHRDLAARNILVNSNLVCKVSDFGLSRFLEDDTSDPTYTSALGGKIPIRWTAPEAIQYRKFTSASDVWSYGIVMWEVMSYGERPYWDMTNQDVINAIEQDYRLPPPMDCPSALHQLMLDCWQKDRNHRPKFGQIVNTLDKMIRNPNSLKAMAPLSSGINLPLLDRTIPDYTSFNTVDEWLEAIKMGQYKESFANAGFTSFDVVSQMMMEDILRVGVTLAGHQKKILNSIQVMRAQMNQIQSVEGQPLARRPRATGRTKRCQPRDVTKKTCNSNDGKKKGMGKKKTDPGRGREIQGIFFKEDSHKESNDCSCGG

The target in this experiment is human Ephrin type-B Receptor 2 (EphB2), EPHB2 (gene 2048) (UniProt P29323). The experiment can be described thus: NVS_ENZ_hEphB2: NovaScreen (NVS) Enzymatic Assay for human Ephrin type-B Receptor 2 (EphB2) (AID 2283156). On the procedure:
NVS_ENZ_hEphB2 is a biochemical, single-readout assay that uses extracted gene-proteins in a cell-free assay. Measurements were taken 1 hour after chemical dosing in a 384-well plate.NVS_ENZ_hEphB2 is one of one assay component(s) measured or calculated from the NVS_ENZ_hEphB2 assay. It is designed to make measurements of enzyme activity, a form of enzyme reporter, as detected with fluorescence intensity signals by Fluorescence and electrophoretic mobility shift technology.Data from the assay component NVS_ENZ_hEphB2 was analyzed into 1 assay endpoint. This assay endpoint, NVS_ENZ_hEphB2, was analyzed in the positive analysis fitting direction relative to DMSO as the negative control and baseline of activity. Using a type of enzyme reporter, loss-of-signal activity can be used to understand changes in the enzymatic activity as they relate to the gene EPHB2. Furthermore, this assay endpoint can be referred to as a primary readout, because this assay has produced multiple assay endpoints where this one serves a enzymatic activity function. To generalize the intended target to other relatable targets, this assay endpoint is annotated to the kinase intended target family, where the subfamily is receptor tyrosine kinase.
Binding assays used specific radioligands (tritiated, iodinated) with non-radioactive competitive displacement ligands in agonist or antagonist protocols (as indicated) and various reference compounds and inhibitors to titrate specific binding to receptors and transporters. Most enzyme assays (CYPs, kinases, phosphatases, proteases, HDACs) used recombinant protein and specific substrates (fluorescence mostly, some colorimetric and radioactive) and inhibitors, followed by a biochemical separation of substrate and product. All assays for the biochemical HTS were initially run in duplicate at a single concentration (10 uM for CYP450 assays and 25 uM for all others). Assay-chemical combinations meeting a pre-defined threshold (e.g., 30% inhibition and other criteria defined below) were then run in singleton concentration-response format with maximum concentration of 20 uM for CYPs and 50 uM for all others. Each assay was run with positive and negative controls, and concurrent controls on every plate. The follow-up (secondary) screen tested active chemical-pairs in concentration series, as well as a few additional assays not tested in the primary screen, some selected negative inactives, and several cases re-run in the concentration series for confirmatory purposes.
Consider `Oc1ccc(C(c2ccc(O)cc2)C(Cl)(Cl)Cl)cc1`, for which the outcome was inactive.

Consider `CN(C)C(=O)NC1(c2ccccc2)CCN(CCC[C@]2(c3ccc(Cl)c(Cl)c3)CCCN(C(=O)c3ccccc3)C2)CC1`, for which the result was inactive. With `CC(C)(c1ccc(O)cc1)c1ccc(O)cc1`, the call was inactive. In the case of `COc1cc(C(=O)NC2CCN(C)CC2)ccc1Nc1ncc2c(n1)N(C1CCCC1)CC(F)(F)C(=O)N2C`, the compound was called inactive. On the same count and under the same terms, with `Clc1nc(Cl)c(Cl)c(Cl)c1Cl` the entry was “inactive”; with `COCCO`, “inactive”. Regarding `CCCCCCCC/C=C\CCCCCCCC(=O)OC[C@@H](O)[C@H]1OC[C@H](O)[C@H]1O`, the AC50 (usually the concentration at which the activity in the assay is half-maximal) is 6.52 µM (active).

For the compound `Cc1ccc(N)cc1O`, the result was inactive. `CCCCCCC(C)OC(=O)COc1nc(F)c(Cl)c(N)c1Cl` (stereo unspecified): the compound was called inactive. Same read-out and setting: with `CCOC(=O)CC(CC(=O)OCC)(OC(C)=O)C(=O)OCC` the entry was “inactive”; with `Cc1[nH]nc2c1N=C(c1ccccc1Cl)c1cc([N+](=O)[O-])ccc1N2`, “inactive”.
